Experiment [1] in a line: compounds binding Alexa647 anti-His antibody – biochemical, small-molecule microarray, 635 nm fluorescence, artefact control for SMM control protein annotation, primary screen (AID 1128).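 Note: score merges feature fluorescence with signal-to-noise for each printed compound spot.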 Conditions: higher = more signal.
In experiment [2] the test system is Human papillomavirus type 1a E7 protein (residues 1-88). Briefly: HPV1a E7 small-molecule binders, primary screen, biochemical, small-molecule microarray, residues 1-88, 635 nm (AID 1129). The note with it: small-molecule microarray binding, fluorescence 635 nm; higher = more signal.
In experiment [3] the target is Focal adhesion kinase 1 (Homo sapiens) (UniProt Q05397). Description: PTK2 protein binding on printed compound slides – biochemical, small-molecule microarray, 635/667 nm fluorescence, BSA, DTT, primary screen (AID 1130).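 Note: composite of spot emission at 667 nm and signal to noise over triplicate slides.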 Conditions: 635 nm fluorescence, higher = more signal.
Sequence of Focal adhesion kinase 1 (Homo sapiens) (Q05397 whole entry, looked up): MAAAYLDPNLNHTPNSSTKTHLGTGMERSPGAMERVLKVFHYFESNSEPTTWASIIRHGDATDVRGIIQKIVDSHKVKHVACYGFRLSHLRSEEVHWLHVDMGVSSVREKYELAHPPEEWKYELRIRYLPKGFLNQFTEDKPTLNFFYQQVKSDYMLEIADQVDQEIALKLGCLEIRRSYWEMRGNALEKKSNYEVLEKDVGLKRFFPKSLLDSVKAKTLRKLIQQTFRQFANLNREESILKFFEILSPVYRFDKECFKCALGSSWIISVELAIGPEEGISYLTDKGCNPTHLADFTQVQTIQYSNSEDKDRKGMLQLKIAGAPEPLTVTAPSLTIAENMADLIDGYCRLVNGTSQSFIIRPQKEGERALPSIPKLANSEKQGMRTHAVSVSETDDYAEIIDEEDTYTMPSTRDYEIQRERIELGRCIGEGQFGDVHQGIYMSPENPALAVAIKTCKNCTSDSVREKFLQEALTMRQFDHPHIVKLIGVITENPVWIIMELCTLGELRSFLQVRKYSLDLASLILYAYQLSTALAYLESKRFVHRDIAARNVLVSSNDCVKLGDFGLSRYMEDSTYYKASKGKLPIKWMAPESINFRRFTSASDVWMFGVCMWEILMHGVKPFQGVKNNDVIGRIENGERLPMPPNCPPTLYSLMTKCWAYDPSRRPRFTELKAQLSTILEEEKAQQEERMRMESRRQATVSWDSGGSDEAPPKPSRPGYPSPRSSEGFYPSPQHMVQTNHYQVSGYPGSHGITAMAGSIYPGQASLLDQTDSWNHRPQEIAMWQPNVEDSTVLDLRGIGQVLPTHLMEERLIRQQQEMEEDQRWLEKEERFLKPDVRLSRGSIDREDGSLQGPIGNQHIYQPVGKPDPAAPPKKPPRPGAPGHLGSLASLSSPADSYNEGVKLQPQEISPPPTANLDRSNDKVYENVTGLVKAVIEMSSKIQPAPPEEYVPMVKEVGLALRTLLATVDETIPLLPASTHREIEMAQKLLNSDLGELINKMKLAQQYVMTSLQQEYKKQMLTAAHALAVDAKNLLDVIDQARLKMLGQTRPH
The subject of experiment [4] is Fibrinogen (Alexa647-labelled). Briefly: Alexa647-fibrinogen binding to printed small molecules – biochemical, small-molecule microarray, 635/667 nm fluorescence, artefact control for SMM control-protein annotation, profiling panel (AID 1131).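 Note: z-score merges 667 nm fluorescence with per-spot signal-to-noise over triplicate slides.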 The note with it: fibrinogen-A647 binding fluorescence, higher = more signal.
Experiment [5] has as its target Follistatin (Homo sapiens) (UniProt P19883). Briefly: FST protein binding to printed compounds – biochemical, small-molecule microarray, 635/667 nm fluorescence, primary screen (AID 1132). The note with it: 635 nm fluorescence, higher = more signal.
Experiment [6] has as its target Fibroblast growth factor 2 (Homo sapiens) (UniProt P09038). Briefly: basic fibroblast growth factor binding to printed compounds – biochemical, small-molecule microarray, 635/667 nm fluorescence, primary screen (AID 1133). Conditions: FGF2, fluorescence 635/667, higher = more signal.
Experiment [7] can be described thus: JC-1 mitochondrial potential readout, lung cancer cells – cell-based, A549, JC-1 fluorescence, basal, 24 h, 100 nL, profiling panel (AID 1138).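 Note: A549 lung adenocarcinoma cells under basal conditions with no added stimulus; test concentration not given here.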 Conditions: higher = more signal.
In experiment [8] the test system is Lefty1. Briefly: Lefty1 protein binding to printed compounds – biochemical, small-molecule microarray, 635/667 nm fluorescence, primary screen (AID 1139). Conditions: fluorescence 635/667, higher = more signal.
Experiment [9] deals with wheat germ agglutinin (Triticum aestivum), Alexa647-labelled. Briefly: Alexa647-WGA lectin binding to printed small molecules – biochemical, small-molecule microarray, 635/667 nm fluorescence, artefact control for SMM control-protein annotation, profiling panel (AID 1140).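 Note: score merges 667 nm feature emission with signal to noise over triplicate slides.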 Conditions: WGA-A647 binding, 635 nm fluorescence, higher = more signal.
Experiment [10] deals with Luciferin 4-monooxygenase (Photinus pyralis) (UniProt P08659). Briefly: inhibition of purified Photinus pyralis luciferase – biochemical, luminescence, purified enzyme, 2006 set, primary screen (AID 1141).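 Note: cell-free assay with purified firefly luciferase at 100 ng per well in PBS; test concentration not given here.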 Conditions: purified firefly luciferase, SteadyGlo luminescence, 30 min; higher = more signal, called active from +8 up or from −8 down.
Sequence of Luciferin 4-monooxygenase (Photinus pyralis) (P08659 whole entry, looked up): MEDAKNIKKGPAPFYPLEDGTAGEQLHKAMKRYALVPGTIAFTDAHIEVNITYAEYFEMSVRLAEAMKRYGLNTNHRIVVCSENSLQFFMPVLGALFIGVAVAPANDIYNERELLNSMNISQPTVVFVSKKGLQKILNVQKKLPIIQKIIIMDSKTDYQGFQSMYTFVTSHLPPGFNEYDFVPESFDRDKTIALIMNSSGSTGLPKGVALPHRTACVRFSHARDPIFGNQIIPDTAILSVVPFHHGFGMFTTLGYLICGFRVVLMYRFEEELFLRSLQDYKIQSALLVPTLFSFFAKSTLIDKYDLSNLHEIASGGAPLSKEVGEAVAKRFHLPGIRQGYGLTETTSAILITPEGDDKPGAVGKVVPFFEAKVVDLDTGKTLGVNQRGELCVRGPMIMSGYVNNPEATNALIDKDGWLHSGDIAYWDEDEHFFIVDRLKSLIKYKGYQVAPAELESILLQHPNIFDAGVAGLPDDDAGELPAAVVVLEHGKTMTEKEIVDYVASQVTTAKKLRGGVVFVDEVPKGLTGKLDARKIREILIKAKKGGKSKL

Consider 13 molecules from PubChem BioAssay.

Activity calls are given as the source filed them.

Sequence of Fibroblast growth factor 2 (Homo sapiens) (P09038 whole entry, looked up): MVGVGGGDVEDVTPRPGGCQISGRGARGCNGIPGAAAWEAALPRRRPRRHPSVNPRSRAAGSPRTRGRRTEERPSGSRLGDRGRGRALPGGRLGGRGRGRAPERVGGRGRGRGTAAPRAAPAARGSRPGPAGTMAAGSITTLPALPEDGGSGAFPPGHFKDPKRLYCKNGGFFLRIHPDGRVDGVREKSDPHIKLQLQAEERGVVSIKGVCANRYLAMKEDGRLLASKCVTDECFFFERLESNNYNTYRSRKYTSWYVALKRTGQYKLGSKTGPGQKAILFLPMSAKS
Sequence of Follistatin (Homo sapiens) (P19883 whole entry, looked up): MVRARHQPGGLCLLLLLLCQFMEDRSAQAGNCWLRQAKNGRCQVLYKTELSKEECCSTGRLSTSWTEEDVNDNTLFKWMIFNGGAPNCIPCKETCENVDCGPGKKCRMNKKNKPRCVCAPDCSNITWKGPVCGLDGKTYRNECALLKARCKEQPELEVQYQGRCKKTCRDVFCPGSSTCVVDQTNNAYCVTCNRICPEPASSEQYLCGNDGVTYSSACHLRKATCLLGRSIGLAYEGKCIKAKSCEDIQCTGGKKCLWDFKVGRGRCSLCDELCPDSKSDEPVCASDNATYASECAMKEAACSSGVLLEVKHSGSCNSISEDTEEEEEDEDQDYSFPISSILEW

As for `[N-]=[N+]=NCc1ccccc1[C@H]1OC(c2ccc(OCCCO)cc2)=N[C@@]1(Cc1ccccc1)C(=O)NCc1ccccc1`, the composite z-score in experiment [1] turned out to be 0.517; in [2] it was 1.17; in [3] it was 0.365; in experiment [4], 0.954; in [5], 1.13; in experiment [6] it was 0.0948. In addition, the composite z-score in [8] was -0.352; in experiment [9], 0.468. In addition, the values for the z-score in experiment [7] and in experiment [10] were 1.2 and -0.658 (inactive), respectively.
For `C=CCN1C(=O)[C@]2(O[C@H](CCO)[C@@H]([Si](C)(C)c3ccc(OC)cc3)[C@@H]2C)c2cc(N3CCCCC3=O)ccc21`, the composite z-score in experiment [1] came to 1.74; in experiment [2] it was 1.2; in [3], 0.162; in experiment [4] it was 0.799; in [5] it was 1.32; in [6] it was 0.361. In addition, the composite z-score amounted to 1.52 in [8] and 0.679 in experiment [9]. In addition, the z-score is 0.517 in experiment [7] and -0.117 (inactive) in experiment [10].
As for `O=C1c2ccccc2[C@@]2(Cc3ccccc3N(CCN3CCOCC3)C2=O)[C@H](c2ccc(CO)cc2)N1Cc1ccccc1`, the composite z-score in experiment [1] was -0.784; in [2], -0.689; in experiment [3], 0.352; in experiment [4] it was -0.523; in [5], 0.0312; in experiment [6], -0.253. The composite z-score was -0.0729 in experiment [8] and -0.304 in experiment [9]. The z-score is 0.202 in [7] and 1.01 (inactive) in experiment [10].
In the case of `CC(C)(C)C(=O)N[C@@H](c1ccc(Cl)cc1)[C@]1(C)C[C@H]1C1CCCCC1`, the composite z-score in experiment [1] is 0.893; in experiment [2], 1.21; in [3] it was 1.19; in [4], 1.02; in experiment [5], 0.279; in [6] it was -0.386. In addition, the composite z-score was -0.775 in experiment [8] and 0.537 in [9]. Moreover, the z-score in [7] was 2.63; in [10] it was 0.542 (inactive).
Take `C=CCNC(=O)[C@H]1[C@@H]2C(=O)O[C@@H](c3ccccc3)[C@@H](c3ccccc3)N2[C@@H](c2ccc(O)cc2)[C@]12C(=O)N(C(=O)OCCOC)c1ccc(C#CCNC(N)=O)cc12`: the composite z-score in experiment [1] was found to be 1.05; in experiment [2], 0.898; in experiment [3], 0.0197; in experiment [4], 0.0703; in experiment [5], 1.44; in experiment [6], 1.58. Further, the composite z-score came out at 0.713 in experiment [8] and 1.03 in experiment [9]. The z-score in experiment [7] was -0.531; in experiment [10], -0.0822 (inactive).
Take `O=C1C2C=CC(C(O)c3c(F)cccc3Cl)N(Nc3ccccc3)C2C(=O)N1c1ccccc1` (stereo not given): the composite z-score in experiment [1] is 0.397; in experiment [2] it was 1.26; in experiment [3], 0.471; in experiment [4] it was 1.03; in experiment [5], 1.24; in experiment [6] it was -0.0407. Also, the composite z-score in experiment [8] turned out to be 0.464; in experiment [9] it was 0.816. The z-score in experiment [7] was 0.555; in experiment [10], 0.429 (inactive).
With `CCOC(=O)C[C@H]1[C@H](OC(=O)c2ccc(C(=O)c3ccccc3)cc2)[C@@H](NC(=O)c2ccc(-c3ccccc3)cc2)c2cc(OCCCO)ccc2N1C(=O)c1ccccc1`, the composite z-score in [1] amounted to 0.256; in [2], 0.87; in experiment [3], 0.644; in [4], 0.803; in experiment [5] it was 0.559; in experiment [6] it was 0.59. In addition, the composite z-score in experiment [8] was determined as 0.712; in experiment [9], 0.131. In addition, the z-score in experiment [7] is -0.187; in [10] it was -0.265 (inactive).
As for `CC(C)(C)OC(=O)CC[C@@]1(C(=O)NCCN2CCOCC2)N=C(c2ccc(OCCCO)cc2)O[C@@H]1c1ccccc1N=[N+]=[N-]`, the composite z-score was 0.22 in experiment [1]; 1.2 in experiment [2]; 1.21 in experiment [3]; 0.554 in [4]; 1.18 in experiment [5]; -0.156 in experiment [6]. The composite z-score was -0.0836 in [8] and 0.0832 in [9]. Also, the z-score in experiment [7] is 1.26; in experiment [10], -9.63 (active).
Take `O=C1c2ccccc2[C@](Cc2ccccc2I)(C(=O)NC2CC2)[C@H](c2ccc(CO)cc2)N1Cc1ccccc1`: the composite z-score in experiment [1] was -0.025; in [2] it was 0.0081; in experiment [3] it was -0.186; in experiment [4], 0.471; in [5], 0.885; in experiment [6], 1.16. Further, the results for the composite z-score in experiment [8] and in experiment [9] were -0.502 and 0.322, respectively. For the same molecule, the figures for the z-score in experiment [7] and in experiment [10] were -0.194 and 0.873 (inactive), respectively.
As to `COc1cc(CO)cc(I)c1O[C@H]1C=C(C(=O)NCCO)C[C@@H](N(CCN2CCOCC2)C(=O)C2CCOC2)[C@@H]1O` (stereo not given in full), the composite z-score is -0.504 in experiment [1]; -0.233 in [2]; -0.508 in [3]; 0.651 in [4]; 0.581 in experiment [5]; 0.675 in experiment [6]. Besides, the figures for the composite z-score in experiment [8] and in [9] were 0.792 and -0.201, respectively. In addition, the z-score in experiment [7] is 1.86; in experiment [10], -1.13 (inactive).
For `CC(C)[C@@H](CO)NC(=O)[C@H]1[C@@H](c2ccccc2)N(c2ccccc2)O[C@@H]1C`, the composite z-score is 0.398 in experiment [1]; -0.253 in experiment [2]; -0.168 in experiment [3]; 0.0711 in experiment [4]; 0.104 in experiment [5]; 0.0808 in experiment [6]. Moreover, the values for the composite z-score in experiment [8] and in experiment [9] were 0.216 and 0.149, respectively. In addition, the z-score in experiment [7] was 0.204; in [10] it was -0.21 (inactive).
Turning to `C=CCC(OC(C)=O)[C@@H]1[C@@H](N(Cc2ccc(-c3cccc(C(F)(F)F)c3)o2)C(=O)Cc2ccc(F)cc2)c2cc(OCCCO)ccc2N1C(=O)Cc1ccc(OC)cc1` (stereo not given in full), the composite z-score in experiment [1] is -0.775; in experiment [2], -2.07; in experiment [3], -0.572; in experiment [4], -0.0256; in experiment [5], 0.346; in experiment [6] it was -0.308. Besides, the composite z-score in experiment [8] is -0.0727; in experiment [9], 0.114. Moreover, the z-score in experiment [7] was 0.812; in experiment [10] it was 0.175 (inactive).
`CCCCCN1CC=CC23O[C@@H]4/C=C\CCCOC(=O)C4[C@H]2C(=O)N(CCCO)[C@@H]3C1=O` (stereo not given in full): the composite z-score in experiment [1] is 2.06; in experiment [2], 1.3; in [3], 1.23; in [4] it was -0.965; in [5], -0.162; in experiment [6], -0.281. The composite z-score in experiment [8] was 0.157; in experiment [9], 0.197. In addition, the z-score was -0.564 in experiment [7] and -2.41 (inactive) in experiment [10].
